In PubChem BioAssay:
Results filed as inconclusive are left out. The source made the active and inactive calls. Unless noted, no stated cut-off is given here; in the data, active means percent of DMSO control GFP below about 86%; inactive means the rest, inconclusive results apart.

Tests used:
[1] = yeast TOR pathway RPL19A-GFP modulators, primary screen, cell-based, S. cerevisiae, multiplex flow cytometry (AID 1862);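 further: lower values mimic rapamycin by blocking the RPL19A rise seen in DMSO cells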; settings: S. cerevisiae RPL19A-GFP strain, flow cytometry fluorescence, 3 h; at 10 µM; stronger effect = lower value
[2] = modulators of MEP2-GFP levels in yeast, primary screen, S. cerevisiae, multiplex flow cytometry (AID 1867;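 active means GFP response, as percent of the DMSO control, above the screen-wide mean plus 3 SD, about 139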;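 further: median GFP channel fluorescence of barcode-gated MEP2-GFP cells measured by flow cytometry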); settings: S. cerevisiae MEP2-GFP strain, 3 h, at 10 µM, stronger effect = higher value, 100% means same as DMSO wells
[3] = modulators of CIT2-GFP expression in yeast, primary screen, S. cerevisiae, GFP fusion, multiplex flow cytometry (AID 1870;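 active means percent response above a set limit, the screen-wide mean plus 3 SD, cut at about 130% in these data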;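 further: barcoded CIT2-GFP strain pooled with four other GFP strains with rapamycin as positive control; median GFP fluorescence per well over plate mean of DMSO wells so 100% = DMSO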); settings: 3 h, at 10 µM, stronger effect = higher value
[4] = modulators of LAP4-GFP expression in yeast, primary screen, S. cerevisiae, multiplex flow cytometry (AID 1873;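 active means GFP signal, as percent of the solvent control, above the screen mean plus 3 SD, about 149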); settings: 3 h, at 10 µM, stronger effect = higher value
[5] = modulators of AGP1-GFP expression in yeast TOR pathway, primary screen, cell-based, multiplex flow cytometry, S. cerevisiae (AID 1887;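 active means GFP signal above the screen-wide mean plus 3 SD, that is over about 124.5% of the solvent control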;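 further: AGP1-GFP fusion strain of S. cerevisiae within a five-strain barcoded multiplex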); settings: 3 h, at 10 µM, stronger effect = higher value
[6] = inhibitors of CD8+ T cell-vesicle binding, pilot screen, LFA-1/ICAM-1 modulator project, MLPCN validation set, flow cytometry (AID 2523;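 active means response below a set limit, under 55% cells CD8-positive and vesicle-bound, and CD8 cells' 90th-percentile brightness under 279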;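 on vesicle binding response: mean PE anti-B7-1 fluorescence of CD8+ cells relative to row control; 100% = QL9-loaded vesicles with DMSO vehicle in the same plate row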); settings: 2C mouse CD8+ T cells, at 7 µM, stronger effect = lower value; double positive events: measured here: CD8+/vesicle+ event percentage
[7] = molecular target: Integrin beta-1 (Homo sapiens) + Integrin alpha-4 (Homo sapiens) (UniProt P13612+P05556); experiment: inhibition of HUTS-21 binding to VLA-4, pilot screen, VLA-4 allosteric modulator project, U937 cells, HUTS-21 mAb, flow cytometry, validation set (AID 2674;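 active means inhibition above 50%, about 3 SD of the validation set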;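 further: antibody binding induced by the VLA-4 ligand LDV present at three times its Kd; 0% = LDV ligand with antibody and no compound and 100% = antibody without LDV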); settings: HUTS-21 LIBS mAb binding, at 6.7 µM, stronger effect = higher value, binding induced by LDV ligand
[8] = superoxide lowering in aged yeast cells, pilot screen, validation compound set (AID 2706;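 active means superoxide response below 65% of plate, a cut near 3 SD across the whole screen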;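 further: yeast exposed to compound for one week at 30 degrees C before staining; 100% = mean of all compound wells on the same plate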); settings: S. cerevisiae aging, superoxide DHE fluorescence; at 10 µM; stronger effect = lower value
[9] = molecular target: Beta-adrenergic receptor kinase 1 (Homo sapiens) (UniProt P25098); experiment: GRK2 binders displacing RNA aptamer, biochemical, validation, human GRK2, bead flow cytometry (AID 488806;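 active means aptamer binding inhibition above 30%, about 3 SD of noise from non-fluorescent compounds; inactive means inhibition at or below 30%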); settings: bead-bound GRK2, FAM-aptamer displacement, at 10 µM, stronger effect = higher value
[10] = molecular target: Beta-2 adrenergic receptor (Homo sapiens) (UniProt P07550); experiment: beta2AR agonists driving receptor internalization, pilot screen, cell-based, FAP fluorogen, flow cytometry, validation set (AID 504459;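 active means percent response above 42, roughly 3 SD of non-fluorescent test compounds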;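 further: agonist-driven loss of surface beta2AR via internalization measured by FAP dye flow cytometry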); settings: Am2.2-beta2AR cells, FAP surface receptor flow cytometry; at 10 µM; stronger effect = higher value
[11] = molecular target: AP-2 complex subunit beta (Homo sapiens) (UniProt P63010); experiment: inhibitors of arrestin peptide binding to AP2, pilot screen, biochemical, validation set, GST-AP2 beads, flow cytometry (AID 504541;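 active means inhibition above 54%, about 3 SD of non-fluorescent compounds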;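 further: AP2 carries R879A mutation and is captured from E. coli lysate; bead-bound FITC arrestin peptide fluorescence measuring arrestin peptide binding to AP2; 0% = DMSO wells and 100% = excess unlabeled arrestin peptide control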); settings: FITC arrestin peptide, at 10 µM, stronger effect = higher value, AP2 beta2 appendage fragment, R879A mutant
[12] = yeast V-ATPase proton transport modulators, S. cerevisiae, pHLuorin, HTS validation (AID 504600; in the data active means response above about 15%;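 further: plate controls were DMSO for no effect and reference compound for full effect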); settings: S. cerevisiae pHLuorin cytosolic pH, at 10 µM, stronger effect = higher value
[13] = tested on: anti-desmoglein-3 scFv antibody binding to human DSG3; experiment: inhibitors of anti-DSG3 scFv binding to DSG3, pilot screen, biochemical, validation compound set, bead-based, flow cytometry (AID 588368;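 active means binding below the plate cutoff, the plate median minus 3 SD, with a reading above zero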;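 further: signal is the median channel fluorescence of bead-bound GFP antibody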); settings: Protein G beads, DSG3-Fc, scFv-GFP binding, at 10 µM, stronger effect = lower value
[14] = inhibitors of fungal efflux pumps CDR1, CDR2, MDR1, pilot screen, validation compound set, multiplex, phenotypic (AID 588506;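 active means efflux inhibition above 0.42, the validation set average plus 4 SD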;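 further: Nile Red retained in cells so higher fluorescence means more efflux inhibition; 0 = negative control wells and 1 = enniatin B 25 µM full block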); settings: S. cerevisiae pump-expressing triplex, Nile Red efflux flow cytometry; at 10 µM; stronger effect = higher value; the pumps come from Candida albicans
[15] = molecular target: ATP-binding cassette sub-family B member 6 (Homo sapiens) (UniProt Q9NP58); experiment: ABCB6 transporter inhibitors, pilot screen, K562-ABCB6 cells, flow cytometry, validation set (AID 588550;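 active means inhibition above the screen-wide mean plus 3 SD, about 51%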;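 further: 0% = DMSO wells and 100% = benzethonium chloride 70 µM positive control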); settings: K562-ABCB6 porphyrin accumulation, 1 h, at 10 µM, stronger effect = higher value
[16] = promoters of myeloid differentiation in arrested cells, primary screen, cell-based, GFP/MAC1 double positive, flow cytometry, validation set (AID 588685;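 active means differentiation response of at least 50%, scaled between solvent and reference control, from cells with both markers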;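 further: compound exposure lasts four days before antibody staining and flow analysis; 0% = DMSO wells and 100% = 5 µM fulvestrant positive control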); settings: ER-HoxA9 marrow cells, stronger effect = higher value, normalized: vehicle 0, fulvestrant 100

Chain of AP-2 complex subunit beta (Homo sapiens) (P63010 whole entry, looked up, the tested form may be a part, one chain of several): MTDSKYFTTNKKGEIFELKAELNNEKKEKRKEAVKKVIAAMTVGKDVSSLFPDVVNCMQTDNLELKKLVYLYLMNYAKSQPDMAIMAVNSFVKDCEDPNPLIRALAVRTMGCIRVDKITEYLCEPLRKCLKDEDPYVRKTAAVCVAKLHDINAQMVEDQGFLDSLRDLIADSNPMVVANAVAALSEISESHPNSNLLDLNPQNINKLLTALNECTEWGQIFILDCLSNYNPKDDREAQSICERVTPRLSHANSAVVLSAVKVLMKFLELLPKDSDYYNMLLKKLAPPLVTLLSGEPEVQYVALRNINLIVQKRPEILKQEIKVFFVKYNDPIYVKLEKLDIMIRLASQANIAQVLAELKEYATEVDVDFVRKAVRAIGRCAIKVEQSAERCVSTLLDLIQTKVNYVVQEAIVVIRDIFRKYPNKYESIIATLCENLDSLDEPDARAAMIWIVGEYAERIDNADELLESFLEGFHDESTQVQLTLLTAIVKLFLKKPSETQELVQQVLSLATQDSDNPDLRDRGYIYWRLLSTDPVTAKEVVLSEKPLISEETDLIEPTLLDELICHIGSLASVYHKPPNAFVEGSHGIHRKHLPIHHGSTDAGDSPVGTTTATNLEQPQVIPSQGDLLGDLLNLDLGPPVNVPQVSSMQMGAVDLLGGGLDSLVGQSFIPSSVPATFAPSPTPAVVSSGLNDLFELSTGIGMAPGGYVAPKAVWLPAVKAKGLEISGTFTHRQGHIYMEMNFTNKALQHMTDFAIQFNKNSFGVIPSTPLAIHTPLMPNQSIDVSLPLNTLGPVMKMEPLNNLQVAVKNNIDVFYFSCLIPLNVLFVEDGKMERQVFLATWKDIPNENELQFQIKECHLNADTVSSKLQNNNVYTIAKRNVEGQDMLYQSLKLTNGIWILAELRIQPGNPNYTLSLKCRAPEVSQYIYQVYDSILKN
Chain of Integrin beta-1 (Homo sapiens) + Integrin alpha-4 (Homo sapiens) (P05556 whole entry, looked up): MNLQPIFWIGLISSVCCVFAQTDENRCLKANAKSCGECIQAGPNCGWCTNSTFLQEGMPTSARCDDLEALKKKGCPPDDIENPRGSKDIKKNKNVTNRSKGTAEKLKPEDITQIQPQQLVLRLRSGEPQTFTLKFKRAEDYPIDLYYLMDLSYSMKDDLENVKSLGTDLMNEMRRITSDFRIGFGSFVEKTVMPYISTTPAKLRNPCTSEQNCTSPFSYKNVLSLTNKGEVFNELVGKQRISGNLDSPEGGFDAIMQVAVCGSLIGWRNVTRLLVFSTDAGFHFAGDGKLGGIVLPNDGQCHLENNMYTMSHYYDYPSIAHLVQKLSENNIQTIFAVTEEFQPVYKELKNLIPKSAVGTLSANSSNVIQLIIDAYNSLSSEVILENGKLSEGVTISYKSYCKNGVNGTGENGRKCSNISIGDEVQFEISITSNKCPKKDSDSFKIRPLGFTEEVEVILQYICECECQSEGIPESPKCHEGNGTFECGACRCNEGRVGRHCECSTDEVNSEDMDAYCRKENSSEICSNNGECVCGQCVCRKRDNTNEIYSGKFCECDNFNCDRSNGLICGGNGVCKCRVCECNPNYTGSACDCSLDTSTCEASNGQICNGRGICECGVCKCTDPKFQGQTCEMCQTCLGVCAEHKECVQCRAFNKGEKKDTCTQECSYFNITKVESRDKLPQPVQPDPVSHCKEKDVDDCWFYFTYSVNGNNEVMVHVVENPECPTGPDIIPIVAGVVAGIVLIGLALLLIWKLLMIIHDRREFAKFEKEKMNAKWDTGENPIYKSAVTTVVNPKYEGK
Chain of Integrin beta-1 (Homo sapiens) + Integrin alpha-4 (Homo sapiens) (P13612 whole entry, looked up): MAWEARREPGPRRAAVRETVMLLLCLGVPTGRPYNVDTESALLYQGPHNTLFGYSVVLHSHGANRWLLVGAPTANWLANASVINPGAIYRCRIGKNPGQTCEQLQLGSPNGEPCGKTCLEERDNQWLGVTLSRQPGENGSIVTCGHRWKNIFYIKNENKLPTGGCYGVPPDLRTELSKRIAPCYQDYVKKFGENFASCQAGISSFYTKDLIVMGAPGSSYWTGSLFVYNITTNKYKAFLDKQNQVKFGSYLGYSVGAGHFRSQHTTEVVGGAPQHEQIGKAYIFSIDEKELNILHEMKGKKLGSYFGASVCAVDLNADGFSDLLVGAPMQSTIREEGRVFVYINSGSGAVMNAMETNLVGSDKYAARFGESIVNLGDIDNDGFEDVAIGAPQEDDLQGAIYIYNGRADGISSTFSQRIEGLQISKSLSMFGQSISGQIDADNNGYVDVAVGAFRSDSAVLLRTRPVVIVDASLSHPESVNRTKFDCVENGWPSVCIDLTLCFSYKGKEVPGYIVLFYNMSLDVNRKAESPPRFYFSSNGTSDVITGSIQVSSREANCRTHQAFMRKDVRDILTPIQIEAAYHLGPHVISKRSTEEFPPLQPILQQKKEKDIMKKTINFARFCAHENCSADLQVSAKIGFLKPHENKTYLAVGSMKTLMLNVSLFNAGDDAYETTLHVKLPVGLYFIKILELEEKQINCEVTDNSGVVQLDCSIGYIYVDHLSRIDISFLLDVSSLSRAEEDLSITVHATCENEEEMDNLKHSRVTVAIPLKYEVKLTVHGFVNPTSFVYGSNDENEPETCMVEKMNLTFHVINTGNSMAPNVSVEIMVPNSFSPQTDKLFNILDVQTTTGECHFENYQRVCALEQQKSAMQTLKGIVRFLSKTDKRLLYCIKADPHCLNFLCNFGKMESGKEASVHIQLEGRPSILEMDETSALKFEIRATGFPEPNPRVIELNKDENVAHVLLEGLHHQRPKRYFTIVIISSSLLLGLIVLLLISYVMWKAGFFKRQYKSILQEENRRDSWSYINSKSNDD
Chain of Beta-adrenergic receptor kinase 1 (Homo sapiens) (P25098 whole entry, looked up): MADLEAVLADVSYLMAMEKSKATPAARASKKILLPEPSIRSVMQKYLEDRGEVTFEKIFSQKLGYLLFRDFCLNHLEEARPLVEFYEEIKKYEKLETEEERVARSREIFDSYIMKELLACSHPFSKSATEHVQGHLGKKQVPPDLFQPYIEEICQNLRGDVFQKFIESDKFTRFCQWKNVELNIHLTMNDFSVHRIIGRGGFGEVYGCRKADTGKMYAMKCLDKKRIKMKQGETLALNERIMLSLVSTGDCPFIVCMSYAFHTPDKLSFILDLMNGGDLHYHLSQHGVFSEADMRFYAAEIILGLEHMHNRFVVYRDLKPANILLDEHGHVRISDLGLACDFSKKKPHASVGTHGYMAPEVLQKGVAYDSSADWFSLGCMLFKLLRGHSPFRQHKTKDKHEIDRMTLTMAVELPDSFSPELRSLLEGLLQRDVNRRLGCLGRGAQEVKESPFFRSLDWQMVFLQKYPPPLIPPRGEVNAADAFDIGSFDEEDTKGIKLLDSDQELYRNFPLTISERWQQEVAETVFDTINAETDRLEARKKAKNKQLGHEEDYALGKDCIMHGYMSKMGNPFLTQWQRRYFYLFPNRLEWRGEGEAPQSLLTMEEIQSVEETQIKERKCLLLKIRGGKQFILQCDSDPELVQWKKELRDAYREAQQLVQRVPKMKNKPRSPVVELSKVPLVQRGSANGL
Chain of Beta-2 adrenergic receptor (Homo sapiens) (P07550 whole entry, looked up): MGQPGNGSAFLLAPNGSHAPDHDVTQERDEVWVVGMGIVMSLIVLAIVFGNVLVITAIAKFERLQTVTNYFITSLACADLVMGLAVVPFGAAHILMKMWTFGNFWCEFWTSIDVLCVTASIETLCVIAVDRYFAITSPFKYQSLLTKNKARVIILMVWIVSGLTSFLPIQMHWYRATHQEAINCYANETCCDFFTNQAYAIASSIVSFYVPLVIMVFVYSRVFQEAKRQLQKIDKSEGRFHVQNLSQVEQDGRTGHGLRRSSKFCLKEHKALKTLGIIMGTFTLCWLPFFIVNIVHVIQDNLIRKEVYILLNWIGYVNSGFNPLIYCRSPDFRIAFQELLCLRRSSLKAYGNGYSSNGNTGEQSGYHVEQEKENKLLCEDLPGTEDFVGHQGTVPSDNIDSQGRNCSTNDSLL
Chain of ATP-binding cassette sub-family B member 6 (Homo sapiens) (Q9NP58 whole entry, looked up): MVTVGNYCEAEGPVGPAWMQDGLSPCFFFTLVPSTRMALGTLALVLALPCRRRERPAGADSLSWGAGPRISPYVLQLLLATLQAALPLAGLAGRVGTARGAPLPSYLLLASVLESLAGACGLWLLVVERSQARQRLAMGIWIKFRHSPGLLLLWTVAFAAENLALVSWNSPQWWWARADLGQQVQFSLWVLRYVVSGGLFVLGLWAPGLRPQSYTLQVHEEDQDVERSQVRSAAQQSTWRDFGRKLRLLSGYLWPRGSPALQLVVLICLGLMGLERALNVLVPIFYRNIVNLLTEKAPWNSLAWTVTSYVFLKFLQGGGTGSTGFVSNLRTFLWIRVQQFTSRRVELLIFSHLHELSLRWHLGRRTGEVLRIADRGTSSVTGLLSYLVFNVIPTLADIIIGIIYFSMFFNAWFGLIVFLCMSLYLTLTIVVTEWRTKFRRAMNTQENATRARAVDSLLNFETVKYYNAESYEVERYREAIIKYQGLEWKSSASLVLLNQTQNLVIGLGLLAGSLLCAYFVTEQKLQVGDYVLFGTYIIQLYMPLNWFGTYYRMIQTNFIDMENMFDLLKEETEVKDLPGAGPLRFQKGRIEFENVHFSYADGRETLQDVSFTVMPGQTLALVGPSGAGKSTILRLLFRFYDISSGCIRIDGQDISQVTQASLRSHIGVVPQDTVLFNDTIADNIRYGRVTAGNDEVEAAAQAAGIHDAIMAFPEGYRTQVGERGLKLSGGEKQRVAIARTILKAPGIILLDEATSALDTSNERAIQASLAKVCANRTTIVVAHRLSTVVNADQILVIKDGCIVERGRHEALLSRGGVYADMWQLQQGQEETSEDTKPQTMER

Structure (SMILES)	percent of DMSO control GFP [1]	GFP response vs DMSO [2]	percent response of DMSO control [3]	GFP response vs DMSO [4]	GFP response, % of DMSO [5]	double positive events [6]	vesicle binding response [6]	inhibition [7]	superoxide response (% of plate) [8]	aptamer binding inhibition [9]	response [10]	inhibition [11]	response [12]	binding (% of control) [13]	efflux inhibition (fraction of control) [14]	inhibition [15]	differentiation response [16]
CCOC(=O)c1ccc(N2C(=O)C(CC(=O)NC)N(CCc3ccc(OC)c(OC)c3)C2=S)cc1 (stereo not drawn)	103% (inactive)	99.9% (inactive)	101% (inactive)	104% (inactive)	98.8% (inactive)	59.4%	248% (inactive)	6.85% (inactive)	113% (inactive)	5% (inactive)	5.49% (inactive)	-11.1% (inactive)	0.17% (inactive)	103% (inactive)	0.26 (inactive)	4% (inactive)	-1.12% (inactive)
O=C(CN1C(=O)c2ccccc2C1=O)Nc1cccc([N+](=O)[O-])c1	103% (inactive)	98.7% (inactive)	109% (inactive)	100% (inactive)	106% (inactive)	61.2%	130% (inactive)	-18.5% (inactive)	94.2% (inactive)	-3% (inactive)	-3.16% (inactive)	35% (inactive)	-0.16% (inactive)	101% (inactive)	0.005 (inactive)	7% (inactive)	-10.4% (inactive)
COc1ccc(C(=O)O)cc1F	104% (inactive)	107% (inactive)	107% (inactive)	94.8% (inactive)	103% (inactive)	65.5%	151% (inactive)	-1.09% (inactive)	105% (inactive)	3% (inactive)	3.73% (inactive)	15.5% (inactive)	-13.5% (inactive)	102% (inactive)	-0.09 (inactive)	-3% (inactive)	-8.96% (inactive)
CCCC(=O)Nc1ccccc1NC(C)=O	101% (inactive)	102% (inactive)	108% (inactive)	99.1% (inactive)	104% (inactive)	65.9%	170% (inactive)	-9.13% (inactive)	111% (inactive)	1% (inactive)	5.03% (inactive)	-1.46% (inactive)	0.04% (inactive)	95.1% (inactive)	1.13 (active)	0% (inactive)	-1.65% (inactive)
Nc1ccc2nc(Cc3ccccc3)[nH]c2c1	90.2% (inactive)	150% (active)	108% (inactive)	82.5% (inactive)	89.4% (inactive)	60.5%	192% (inactive)	3.55% (inactive)	102% (inactive)	7% (inactive)	10.6% (inactive)	-0.76% (inactive)	-0.84% (inactive)	98% (inactive)	0.48 (active)	3% (inactive)	15.6% (inactive)
CCCCN1C[C@H](O)[C@@H](O)[C@H](O)[C@H]1CO	102% (inactive)	99.6% (inactive)	95.7% (inactive)	103% (inactive)	113% (inactive)	64.9%	203% (inactive)	13.4% (inactive)	104% (inactive)	5% (inactive)	-17% (inactive)	-12.1% (inactive)	5.64% (inactive)	104% (inactive)	-0.04 (inactive)	0% (inactive)	0.92% (inactive)
COc1ccc(C(=O)NCc2cccnc2)cc1	103% (inactive)	101% (inactive)	98.6% (inactive)	85.4% (inactive)	94.6% (inactive)	58.3%	247% (inactive)	11.9% (inactive)	105% (inactive)	7% (inactive)	3.58% (inactive)	-8.5% (inactive)	1.75% (inactive)	101% (inactive)	-0.13 (inactive)	6% (inactive)	-24.8% (inactive)
O=C(O)c1cccnc1Nc1cccc(C(F)(F)F)c1	95.9% (inactive)	130% (inactive)	110% (inactive)	83.6% (inactive)	93.3% (inactive)	63.3%	214% (inactive)	7.43% (inactive)	98.6% (inactive)	6% (inactive)	6.98% (inactive)	47.1% (inactive)	-7.29% (inactive)	102% (inactive)	0.48 (active)	15% (inactive)	7.37% (inactive)
Cc1nonc1CN(C)C(=O)c1ccc(OC2CCN(Cc3ccccn3)CC2)cc1	107% (inactive)	97.2% (inactive)	113% (inactive)	83.5% (inactive)	102% (inactive)	61.2%	249% (inactive)	19.3% (inactive)	95.8% (inactive)	0% (inactive)	-11.2% (inactive)	-5.72% (inactive)	2.07% (inactive)	97.6% (inactive)	0.14 (inactive)	13% (inactive)	6.11% (inactive)
